{
  "source": "PubChem BioAssay (NCI)",
  "note": "About 83,000 compounds went through this panel and 20% of them were active in at least one assay; those are over-represented in the sample as a whole.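 Testing used 96-well plates and a 48-hour single-concentration exposure. Example: -40 means 40% of the starting cells died.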 Activity calls are given as the source filed them. Rule for the calls: active = growth percent below 10; inactive = the rest.",
  "data": [
    {"test_system": "OVCAR-3 ovarian", "assay": "NCI-60 one-dose screen, 48 h (100 = growth as untreated, 0 = no growth, -100 = all killed)", "conditions": "10 µM unless noted", "values": [
      {"compound": "COc1ccc2c(c1)CC[C@@H]1[C@@H]2CC[C@]2(C)[C@@H](O)C(=O)C[C@@H]12", "growth": "106% (inactive)"},
      {"compound": "C[C@@H]1CN(c2nc3c(cc2F)c(=O)c(C(=O)O)cn3C(C)(C)C)C[C@H](C)N1", "growth": "104% (inactive)"},
      {"compound": "NS(=O)(=O)c1ccc(-n2ncc3c(NC4CCCCC4)ncnc32)cc1", "growth": "128% (inactive)"},
      {"compound": "CCOC(=O)C1=CCC(n2cc(C)c(=O)[nH]c2=O)O1", "note": "(stereo not given)", "growth": "108% (inactive)"},
      {"compound": "O=CNc1ccc2c(c1)Cc1cc([N+](=O)[O-])ccc1-2", "growth": "16.1% (inactive)"},
      {"compound": "CC(=O)[C@H]1CC[C@H]2[C@@H]3C[C@H](C)C4=CC(=O)CC[C@]4(C)[C@H]3C(=O)C[C@]12C", "growth": "110% (inactive)"},
      {"compound": "Cc1ccc(C(=O)Cc2ccccc2)c(O)c1", "growth": "110% (inactive)"},
      {"compound": "ICCC(c1ccccc1)(c1ccccc1)c1ccccc1", "growth": "58.1% (inactive)"},
      {"compound": "c1ccc(CN=C(NCc2ccccc2)NCc2ccccc2)cc1", "growth": "51.4% (inactive)"},
      {"compound": "O=C(CC(C(=O)c1ccccc1)N1CCN(Cc2ccccc2)CC1)c1ccccc1", "note": "(stereo not given)", "growth": "58.8% (inactive)"},
      {"compound": "CC(NC(N)=S)c1ccccc1", "note": "(stereo not given)", "growth": "111% (inactive)"},
      {"compound": "C[C@]12CCC(=O)C=C1CC[C@H]1[C@@H]3C[C@@H](O)[C@](O)(C(=O)CO)[C@@]3(C)C[C@H](O)[C@@]12F", "growth": "105% (inactive)"},
      {"compound": "O=C(Nc1ccc2c(c1)C(=O)c1ccccc1-2)c1ccccc1", "growth": "79.5% (inactive)"},
      {"compound": "COC(=O)C1=CCC(n2cnc3c(N)ncnc32)O1", "note": "(stereo not given)", "growth": "106% (inactive)"},
      {"compound": "CCN(Cc1cccc(S(=O)(=O)[O-])c1)c1ccc(C(=C2C=CC(=[N+](CC)Cc3cccc(S(=O)(=O)O)c3)C=C2)c2ccccc2S(=O)(=O)O)cc1", "growth": "102% (inactive)"}
    ]}
  ]
}
